Laboratory results: PubChem BioAssay (Tox21)
Inconclusive results are not listed. A call without a number means that no potency is given here. Unmarked numbers belong to inactive results. Active and inactive are the calls of the source. Unless noted, the call rests on the fitted dose curve; in most records, active means well fitted curve in the direction sought with a large enough effect in the repeat runs; inconclusive means weak or mixed curves; inactive means no such curve, though single readings can be large; an effect the other way counts as inactive or inconclusive.

Experiments:
[1] = molecular target: Peroxisome proliferator-activated receptor delta (Homo sapiens) (UniProt Q03181); assay: qHTS assay to identify small molecule agonists of the peroxisome proliferator-activated receptor delta (PPARd) signaling pathway (AID 743212; calls by dose curve)
Summary of the method: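 HEK293H PPARd-bla cells; 5 h preincubation 37 C/5% CO2; compound (DMSO) 37 C; LiveBLAzer B/G FRET substrate 2 h RT; fluorescence intensity.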

[2] = qHTS assay to identify small molecule antagonists of the peroxisome proliferator-activated receptor delta (PPARd) signaling pathway - cell viability counter screen (AID 743213); further: nearly all actives have a fitted effect of over 50% in size
Summary of the method: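 Agonist-stimulated (L165041, 300 nM final) HEK293H PPARd UAS-bla cells are exposed to compounds for 17 h at 37 C, and ATP-based luminescence (CellTiter-Glo) from the same wells reports cytotoxicity.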

[3] = molecular target: Peroxisome proliferator-activated receptor delta (Homo sapiens) (UniProt Q03181); assay: qHTS assay to identify small molecule antagonists of the peroxisome proliferator-activated receptor delta (PPARd) signaling pathway (AID 743215; active means well fitted inhibition curve with a large enough effect in the signal ratio in the repeat runs, not every such curve was filed as active; the % refers to the signal ratio; further: series mostly up to about 62 µM)
Summary of the method: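 PPARd UAS-bla HEK293H cells were pre-incubated 5 h at 37 C, then given test compounds in DMSO plus agonist L165041 (300 nM final). After 17 h at 37 C, beta-lactamase FRET substrate was added; fluorescence read after 2 h at room temperature.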

[4] = molecular target: Bile acid receptor (Homo sapiens) (UniProt Q96RI1); assay: qHTS assay to identify small molecule antagonists of the farnesoid-X-receptor (FXR) signaling pathway (AID 743217; active means well fitted inhibition curve with a large enough effect in the signal ratio in the repeat runs, not every such curve was filed as active; the % refers to the signal ratio)
Summary of the method: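 FXR-UAS-bla HEK 293T cells pre-incubated 5 h at 37 °C, then exposed to compounds with chenodeoxycholic acid (50 uM final) for 16 h at 37 °C. Beta-lactamase reporter read by LiveBLAzer B/G FRET substrate fluorescence after 2 h at room temperature.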

[5] = qHTS assay to identify small molecule agonists of the farnesoid-X-receptor (FXR) signaling pathway - cell viability counter screen (AID 743218); further: nearly all actives have a fitted effect of over 45% in size
Summary of the method: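 FXR-UAS-bla HEK 293T cells, plated 5 h at 37 C, were exposed to compounds for 16 h at 37 C. CellTiter-Glo was then added to the same wells as the bla readout; luminescence read after 30 min at room temperature.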

[6] = molecular target: Bile acid receptor (Homo sapiens) (UniProt Q96RI1); assay: qHTS assay to identify small molecule agonists of the farnesoid-X-receptor (FXR) signaling pathway (AID 743220; active means well fitted activation curve with a large enough effect in the signal ratio in the repeat runs, not every such curve was filed as active; the % refers to the signal ratio)
Summary of the method: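 Beta-lactamase reporter under UAS control in GeneBLAzer FXR HEK 293T cells (5000/well) measured with LiveBLAzer FRET substrate after 2 h at room temperature. Compound exposure lasted 16 h at 37C.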

[7] = qHTS assay to identify small molecule antagonists of the farnesoid-X-receptor (FXR) signaling pathway - cell viability counter screen (AID 743221; active means well fitted cell-killing curve with a large enough effect in the repeat runs, not every such curve was filed as active; further: nearly all actives have a fitted effect of over 50% in size)
Summary of the method: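 HEK 293T FXR-bla cells, 5 h pre-incubation; compound + CDCA 50 uM final, 16 h, 37 C; beta-lactamase FRET read first, then CellTiter-Glo luminescence, 30 min RT.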

[8] = molecular target: Vitamin D3 receptor (Homo sapiens) (UniProt P11473); assay: qHTS assay to identify small molecule agonists of the vitamin D receptor (VDR) signaling pathway (AID 743222; calls by dose curve)
Summary of the method: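 VDR-bla cells were plated 4 h at 37C/5% CO2, then exposed to compounds in DMSO for 16 h. After LiveBLAzer B/G FRET substrate addition and 2 h at room temperature, beta-lactamase reporter fluorescence was read.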

[9] = molecular target: Vitamin D3 receptor (Homo sapiens) (UniProt P11473); assay: qHTS assay to identify small molecule antagonists of the vitamin D receptor (VDR) signaling pathway (AID 743223; active means well fitted inhibition curve with a large enough effect in the signal ratio in the repeat runs, not every such curve was filed as active; the % refers to the signal ratio)
Summary of the method: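 Beta-lactamase reporter read-out: FRET substrate fluorescence after 2 h at room temperature, following 16 h exposure of VDR-bla cells to test compound plus 3 nM (final) 1alpha,25-dihydroxyvitamin D3 agonist at 37C.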

[10] = qHTS assay to identify small molecule agonists of the vitamin D receptor (VDR) signaling pathway - cell viability counter screen (AID 743224); further: series mostly up to about 63 µM; nearly all actives have a fitted effect of over 50% in size
Summary of the method: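 VDR-bla cells were preincubated 4 h at 37C/5% CO2, then exposed to compounds for 16 h. After the 2 h room-temperature bla FRET read, CellTiter-Glo was added to the same wells and luminescence read after 30 min.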

[11] = qHTS assay to identify small molecule agonists of the NFkB signaling pathway - cell viability counter screen (AID 1159515; calls by dose curve; further: series mostly up to about 61 µM; nearly all actives have a fitted effect of over 55% in size)
Summary of the method: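 NFkB-bla ME-180 cells, 2,000/well, were plated overnight at 37 C, 5% CO2, then exposed to compounds in DMSO for 5 hr. After the bla FRET read, CellTiter-Glo was added to the same wells; luminescence was read after 30 min at room temperature.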

[12] = qHTS assay to identify small molecule agonists of the endoplasmic reticulum stress response signaling pathway (AID 1159516; active means well fitted activation curve with a large enough effect in the signal ratio in the repeat runs, not every such curve was filed as active; the % refers to the signal ratio)
Summary of the method: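 CellSensor ESRE-bla HeLa cells, carrying a beta-lactamase reporter driven by the ER stress response element, were plated overnight and exposed to compounds for 5 hr at 37 C. Reporter activity was read as FRET substrate fluorescence after 2 hr at room temperature.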

[13] = qHTS assay to identify small molecule antagonists of the retinoid-related orphan receptor gamma (ROR-gamma) signaling pathway - cell viability counter screen (AID 1159520); further: nearly all actives have a fitted effect of over 50% in size
Summary of the method: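 Cytotoxicity was read from cellular ATP (CellTiter-Glo luminescence) after 16 hr at 37 C with 1 uM doxycycline induction. The inducer was added 2 hr after compound transfer to Tet-on ROR gamma CHO cells.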

[14] = molecular target: Nuclear receptor ROR-gamma (Homo sapiens) (UniProt P51449); assay: qHTS assay to identify small molecule antagonists of the retinoid-related orphan receptor gamma (ROR-gamma) signaling pathway (AID 1159521)
Summary of the method: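 Luminescence readout (ONE-Glo, 30 min RT) after 16 h doxycycline induction; loss of signal scored as antagonism. CHO cells with TET-inducible RORγ and RORE-LUC reporter; compounds added 2 h before 1 uM final doxycycline.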

[15] = qHTS assay to identify small molecule agonists of the AP-1 signaling pathway (AID 1159526; calls by dose curve)
[16] = molecular target: Retinoic acid receptor RXR-alpha (Homo sapiens) (UniProt P19793); assay: qHTS assay to identify small molecule agonists of the RXR signaling pathway (AID 1159527; calls by dose curve; further: nearly all actives have a fitted effect of over 35% in size; further: potency means the concentration at half of the fitted maximal effect)
Summary of the method: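 Agonist mode; 9-cis retinoic acid positive control. HEK 293T UAS-bla reporter cells, 2% charcoal-stripped FBS, 16 hr compound exposure at 37 C/5% CO2. LiveBLAzer B/G FRET substrate 2 hr RT; ex 405, em 460/530 nm.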

[17] = qHTS assay to identify small molecule agonists of the RXR signaling pathway - cell viability counter screen (AID 1159529)
Summary of the method: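 Luminescence from CellTiter-Glo (30 min, RT) measured viability in the same wells as the beta-lactamase reporter readout. Cells: GeneBLAzer RXR-alpha HEK 293T, 2% charcoal-stripped FBS. Compound exposure 16 hr, 37 C.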

[18] = qHTS assay to identify small molecule agonists of the AP-1 signaling pathway - cell viability counter screen (AID 1159525; calls by dose curve; further: nearly all actives have a fitted effect of over 55% in size)
Summary of the method: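 Luminescent ATP readout (Cell Titer Glo, 30 min RT), normalised to DMSO and tetra n-octyl ammonium bromide controls. Cells were ME-180 AP-1-bla in 0.5% dialyzed FBS Opti-MEM, with a 5 h, 37 °C compound exposure.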

[19] = qHTS assay to identify small molecule antagonists of the vitamin D receptor (VDR) signaling pathway - cell viability counter screen (AID 743225); further: nearly all actives have a fitted effect of over 50% in size
Summary of the method: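 Viability counter screen run in the same wells as the beta-lactamase reporter assay: HEK 293T VDR-UAS-bla cells, 16 h compound exposure at 37C with 3 nM (final) 1-alpha,25-dihydroxyvitamin D3. CellTiter-Glo luminescence, 30 min, room temperature.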

[20] = qHTS assay to identify small molecule agonists of the endoplasmic reticulum stress response signaling pathway - cell viability counter screen (AID 1159517; calls by dose curve)
Summary of the method: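 HeLa cells carrying an ESRE-driven beta-lactamase reporter receive compound for 5 hr at 37 C. Cell viability is then gauged with CellTiter-Glo by luminescence, 30 min at room temperature.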

Bile acid receptor (Homo sapiens), sequence (Q96RI1 whole entry, looked up): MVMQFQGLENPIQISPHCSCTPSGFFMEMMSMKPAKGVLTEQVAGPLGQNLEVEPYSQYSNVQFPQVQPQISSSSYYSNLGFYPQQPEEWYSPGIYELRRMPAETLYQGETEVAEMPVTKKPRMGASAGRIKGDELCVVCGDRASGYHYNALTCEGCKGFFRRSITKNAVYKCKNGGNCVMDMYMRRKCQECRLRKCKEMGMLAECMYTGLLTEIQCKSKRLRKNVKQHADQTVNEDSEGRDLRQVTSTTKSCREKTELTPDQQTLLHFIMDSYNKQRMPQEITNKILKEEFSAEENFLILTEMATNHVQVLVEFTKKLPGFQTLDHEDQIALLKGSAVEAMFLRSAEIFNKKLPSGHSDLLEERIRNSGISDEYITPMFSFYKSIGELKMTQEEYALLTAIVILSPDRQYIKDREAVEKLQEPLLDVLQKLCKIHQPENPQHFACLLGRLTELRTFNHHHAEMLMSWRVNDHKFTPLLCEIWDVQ
Peroxisome proliferator-activated receptor delta (Homo sapiens), sequence (Q03181 whole entry, looked up): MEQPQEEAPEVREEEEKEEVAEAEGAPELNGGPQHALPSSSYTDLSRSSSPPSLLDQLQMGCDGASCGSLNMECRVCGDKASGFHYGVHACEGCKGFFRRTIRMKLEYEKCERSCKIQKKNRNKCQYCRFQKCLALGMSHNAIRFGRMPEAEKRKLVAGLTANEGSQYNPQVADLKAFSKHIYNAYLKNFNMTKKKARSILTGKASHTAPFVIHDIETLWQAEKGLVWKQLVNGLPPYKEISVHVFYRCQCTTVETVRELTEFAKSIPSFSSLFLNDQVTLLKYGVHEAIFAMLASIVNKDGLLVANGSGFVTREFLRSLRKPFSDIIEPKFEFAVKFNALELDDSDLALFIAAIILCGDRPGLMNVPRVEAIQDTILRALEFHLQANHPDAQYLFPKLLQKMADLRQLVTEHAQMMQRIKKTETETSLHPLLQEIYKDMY
Vitamin D3 receptor (Homo sapiens), sequence (P11473 whole entry, looked up): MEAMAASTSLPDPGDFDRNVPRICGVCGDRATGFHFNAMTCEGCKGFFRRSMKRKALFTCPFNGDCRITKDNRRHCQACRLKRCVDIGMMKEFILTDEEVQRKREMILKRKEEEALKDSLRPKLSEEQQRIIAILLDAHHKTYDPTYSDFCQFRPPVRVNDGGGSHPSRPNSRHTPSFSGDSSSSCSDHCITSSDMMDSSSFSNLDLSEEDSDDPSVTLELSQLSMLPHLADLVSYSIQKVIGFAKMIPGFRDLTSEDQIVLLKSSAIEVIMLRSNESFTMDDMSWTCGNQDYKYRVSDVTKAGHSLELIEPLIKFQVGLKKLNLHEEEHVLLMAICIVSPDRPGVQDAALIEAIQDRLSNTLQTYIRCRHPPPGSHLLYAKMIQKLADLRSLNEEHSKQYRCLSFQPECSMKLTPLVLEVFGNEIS
Retinoic acid receptor RXR-alpha (Homo sapiens), sequence (P19793 whole entry, looked up): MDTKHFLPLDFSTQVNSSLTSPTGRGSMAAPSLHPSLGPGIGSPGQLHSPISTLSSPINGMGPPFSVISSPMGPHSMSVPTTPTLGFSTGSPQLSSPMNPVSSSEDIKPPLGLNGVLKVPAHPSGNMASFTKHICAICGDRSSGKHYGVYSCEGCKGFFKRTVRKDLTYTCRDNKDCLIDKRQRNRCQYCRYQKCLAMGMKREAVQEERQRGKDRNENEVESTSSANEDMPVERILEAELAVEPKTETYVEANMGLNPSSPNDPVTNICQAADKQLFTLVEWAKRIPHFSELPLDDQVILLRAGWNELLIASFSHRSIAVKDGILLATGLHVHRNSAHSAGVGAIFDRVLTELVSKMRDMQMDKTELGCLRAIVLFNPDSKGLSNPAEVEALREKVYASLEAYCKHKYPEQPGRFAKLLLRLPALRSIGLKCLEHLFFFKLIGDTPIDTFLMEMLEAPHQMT

CC1(C)C(=O)C(C)(C)C1=O
outcome [1]: inactive
outcome [2]: inactive
outcome [3]: inactive
outcome [4]: inactive
outcome [5]: inactive
outcome [6]: inactive
outcome [7]: inactive
outcome [8]: inactive
outcome [9]: inactive
outcome [10]: inactive
outcome [11]: inactive
Potency [12]: inactive
outcome [13]: inactive
outcome [14]: inactive
Potency [15]: inactive
Potency [16]: inactive
Potency [17]: inactive

Cc1ccc2ccccc2n1
outcome [2]: inactive
outcome [3]: inactive
outcome [5]: inactive
outcome [8]: inactive
outcome [9]: inactive
outcome [10]: inactive
outcome [11]: inactive
Potency [12]: inactive
outcome [13]: inactive
outcome [14]: inactive
outcome [18]: inactive
Potency [15]: inactive
Potency [16]: inactive
Potency [17]: inactive

C=C(C)C(=O)OCCOC1CC2CC1C1C=CCC21 (stereo not drawn)
outcome [1]: inactive
outcome [2]: inactive
outcome [3]: inactive
outcome [4]: inactive
outcome [5]: inactive
outcome [6]: inactive
outcome [7]: inactive
outcome [8]: inactive
outcome [10]: inactive
outcome [11]: inactive
Potency [12]: inactive
outcome [14]: inactive
outcome [18]: inactive
Potency [15]: inactive
Potency [16]: inactive
Potency [17]: inactive

COc1cc(S(N)(=O)=O)cc(C(=O)O)c1OC
outcome [1]: inactive
outcome [2]: inactive
outcome [3]: inactive
outcome [5]: inactive
outcome [7]: inactive
outcome [8]: inactive
outcome [9]: inactive
outcome [10]: inactive
outcome [19]: inactive
outcome [11]: inactive
Potency [12]: inactive
outcome [14]: inactive
outcome [18]: inactive
Potency [15]: inactive
Potency [16]: inactive
Potency [17]: inactive

CCCCCCC(O)CO (stereo not drawn)
outcome [2]: inactive
outcome [3]: inactive
outcome [4]: inactive
outcome [5]: inactive
outcome [6]: inactive
outcome [7]: inactive
outcome [19]: inactive
outcome [11]: inactive
Potency [12]: inactive
outcome [13]: inactive
outcome [14]: inactive
outcome [18]: inactive
Potency [15]: inactive
Potency [16]: 12.3 µM (active)
Potency [17]: inactive

Cc1ccc(Br)cc1
outcome [1]: inactive
outcome [2]: inactive
outcome [3]: inactive
outcome [5]: inactive
outcome [7]: inactive
outcome [8]: inactive
outcome [9]: inactive
outcome [19]: inactive
outcome [11]: inactive
Potency [12]: inactive
outcome [13]: inactive
outcome [14]: inactive
Potency [15]: inactive
Potency [16]: inactive
Potency [17]: inactive

C=CCOC(=O)CCCCCCCC
outcome [2]: inactive
outcome [4]: inactive
outcome [5]: inactive
outcome [6]: inactive
outcome [7]: inactive
outcome [8]: inactive
outcome [9]: inactive
outcome [19]: inactive
outcome [11]: inactive
Potency [12]: inactive
outcome [13]: inactive
outcome [14]: inactive
Potency [15]: inactive
Potency [16]: 17.5 µM (active)
Potency [17]: inactive

Cc1ccc(OC(=O)CC(C)C)cc1
outcome [1]: inactive
outcome [2]: inactive
outcome [4]: inactive
outcome [5]: inactive
outcome [6]: inactive
outcome [11]: inactive
Potency [12]: inactive
outcome [13]: inactive
outcome [14]: inactive
outcome [18]: inactive
Potency [15]: inactive
Potency [16]: inactive
Potency [17]: inactive

C/C(=N\O)c1ccc(OCC(=O)N2CCCCC2)cc1
outcome [1]: inactive
outcome [2]: inactive
outcome [3]: inactive
outcome [4]: inactive
outcome [5]: inactive
outcome [6]: inactive
outcome [7]: inactive
outcome [10]: inactive
outcome [19]: inactive
outcome [11]: inactive
outcome [20]: inactive
outcome [13]: inactive
outcome [14]: inactive
outcome [18]: inactive
Potency [15]: inactive
Potency [16]: inactive
Potency [17]: inactive
